# LYPLA1 counter – blocks human lysophospholipase 1, a PME1 counter-screen; O75608; recombinant LYPLA1, FP-Rh probe fluorescence polarization; inhibition, % at 5.9 µM; actives 0.16% (n = 320,000); AID 2174;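 active = inhibition above the mean of all tested compounds plus 3 SD, set per campaign, cut at about 14% in these data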;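 also: inhibitors block serine hydrolase probe labeling of LYPLA1 so polarization falls; 0% = enzyme with DMSO and 100% = wells lacking LYPLA1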
# PME-1 primary – blocks human protein phosphatase methylesterase 1. actives 0.53% (n = 320,000). inhibition, % at 5.9 µM. recombinant PME-1, FP-Rh probe fluorescence polarization. Q9Y570. AID 2130;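 active = inhibition above the campaign mean of all compounds plus 3 SD, cut at about 26% in these data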;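 also: competitive labeling of PME-1 active site by serine hydrolase directed probe; 0% = PME-1 with DMSO and 100% = wells lacking PME-1 enzyme; inhibitors block probe labeling so polarization falls and inhibition rises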
# Target sequence (Q9Y570 whole entry, looked up): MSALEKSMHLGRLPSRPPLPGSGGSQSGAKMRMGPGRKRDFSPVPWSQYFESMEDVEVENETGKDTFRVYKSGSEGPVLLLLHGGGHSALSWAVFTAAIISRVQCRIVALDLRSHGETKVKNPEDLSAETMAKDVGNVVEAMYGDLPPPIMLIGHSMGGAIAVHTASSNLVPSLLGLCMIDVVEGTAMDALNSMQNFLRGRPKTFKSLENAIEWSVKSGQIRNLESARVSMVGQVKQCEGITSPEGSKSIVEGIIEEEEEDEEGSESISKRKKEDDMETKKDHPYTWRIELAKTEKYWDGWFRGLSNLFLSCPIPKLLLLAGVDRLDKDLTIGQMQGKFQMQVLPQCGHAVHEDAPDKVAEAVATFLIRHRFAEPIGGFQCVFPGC
# Fam108B counter – blocks mouse Fam108B hydrolase in RBBP9 counter-screen | recombinant Fam108B, FP-Rh probe fluorescence polarization | inhibition, % at 9.51 µM | actives 0.33% (n = 300,000);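 active = inhibition above the screen mean inhibition plus 3 SD, computed separately per campaign, cut at about 18% in these data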;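 also: inhibitors lower polarization as less probe binds the enzyme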
# GSTO1 counter – GSTO1 inhibition, counter-screen for RBBP9 inhibitors. P78417. recombinant GSTO1, activity-based probe fluorescence polarization. inhibition, % at 5.96 µM. actives 1.1% (n = 300,000). AID 1974;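 active = inhibition above the campaign mean inhibition plus 3 SD, cut at about 35% in these data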;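 also: 0% = GSTO1-1 with DMSO and 100% = wells lacking GSTO1-1 enzyme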
# LYPLA2 counter – blocks human lysophospholipase 2, a PME1 counter-screen; inhibition, % at 5.9 µM; AID 2177; actives 0.38% (n = 320,000); recombinant LYPLA2, FP-Rh probe fluorescence polarization;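 active = inhibition above the screen-wide mean plus 3 SD, limit set per campaign, cut at about 26% in these data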;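 also: 0% = LYPLA2 with DMSO and 100% = wells lacking LYPLA2 enzyme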
# Target sequence (O95372 whole entry, looked up): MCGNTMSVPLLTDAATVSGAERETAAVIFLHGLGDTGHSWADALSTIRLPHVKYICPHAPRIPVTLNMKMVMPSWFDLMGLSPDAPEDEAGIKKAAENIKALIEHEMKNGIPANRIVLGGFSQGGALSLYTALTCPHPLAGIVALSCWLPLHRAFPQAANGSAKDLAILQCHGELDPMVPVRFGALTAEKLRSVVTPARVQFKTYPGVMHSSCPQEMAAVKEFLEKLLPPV
# PREPL inhibitor – inhibits the human prolyl oligopeptidase-like enzyme. recombinant PREPL, fluorescence polarization activity-based probe. inhibition, % at 5.96 µM. actives 0.68% (n = 320,000). AID 2751; in the data active = inhibition above about 43%;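 also: 0% = enzyme with DMSO and 100% = wells lacking enzyme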
# Active calls of the source: *; nt = no result given; ! = not active in a repeat. Rows were chosen to be rich in hits. Some 1.9% of all compounds tested hit in one or more screens of this group.
SMILES,LYPLA1 counter,PME-1 primary,Fam108B counter,GSTO1 counter,LYPLA2 counter,PREPL inhibitor
Oc1ccc(Nc2nc(-c3ccccc3)nc3ccccc23)cc1,-4,14,16,-9,7,-1
O=C(NCCc1ccccc1)C(=O)NCC1OCCN1S(=O)(=O)c1ccc(Br)cc1 (stereo not given),2,5,-2,1,1,8
CN(/N=C\c1ccc(O)c(O)c1)c1nc(-c2ccccc2)cc(-c2ccccc2)n1,-15,22,21*,-8,-7,11
C=CCn1c(O)c(N=Nc2ccccc2)c2ccccc21,1,2,4,5,8,-1
Cc1ccc(NC(=S)NC(=O)c2ccc(-c3ccc(Cl)cc3)o2)c(O)c1,-14,30*,-7,-6,-18,17
O=C(COC(=O)c1ccc(CO)cc1)c1ccc(S(=O)(=O)N2CCCCC2)cc1,-1,0,nt,nt,14,23
CCOC(=O)C1(CCOc2ccccc2)CCN(Cc2ccc(OC)cc2)CC1,-3,-1,2,3,-1,-24
Cc1ccc(-n2c(C)cc(/C=c3/sc4nc5ccccc5n4c3=O)c2C)cc1,-4,-27,-5,-1,3,10
CCN(CC)C(=O)c1sc(NC(=O)Cc2cccs2)c(C#N)c1C,-5,0,-1,3,2,7
COc1ccc(OCC(=O)NNC(=O)c2ccc3c(=O)n4c(nc3c2)CCC4)cc1,-6,-4,-3,37*,-12,0
CC(=O)n1cc(N(C(=O)CCl)c2ccc(C)cc2)c2ccccc21,1,-1,-1,70*,2,0
COc1ccc(C(N)c2nccc3cc(OC)c(OC)cc23)cc1OC (stereo not given),0,7,4,39*,4,7
O=C(NC1(Cc2ccccc2)CCN(CCc2cccs2)C1=O)c1ccccc1 (stereo not given),6,0,nt,nt,6,4
COc1ccc2nc(NC(=O)c3cc(C)oc3C)sc2c1,-3,-1,-4,1,-7,-6
CC/C(=N\Nc1ccnc2cc(Cl)ccc12)c1ccc(O)cc1,-2,25,8,-4,2,23
Cc1ccc(N2C(=O)c3ccccc3C2C(=O)c2cc(C)ccc2O)cc1 (stereo not given),-3,-3,-1,35*,-8,0
Cc1ccc(-c2nn(-c3ccccc3)cc2NC(=O)CCl)cc1,-4,-5,0,69*,-2,0
Cc1ccc(S(=O)(=O)NC2CCCc3ccccc32)cc1C (stereo not given),-3,6,2,-12,4,-19
Cc1ccc(S(=O)(=O)N2CCC[C@H]2C(=O)OCC(=O)N2CCc3ccccc32)cc1,nt,nt,nt,nt,nt,4
CC(=O)c1sc(NC(=O)CSC(C)C(=O)Nc2cc(C)on2)nc1-c1ccccc1 (stereo not given),2,2,1,12,2,2
O=C(Nc1cccc(C(=O)N2CCCc3ccccc32)c1)c1ccccc1,-5,4,-2,-6,-2,2
O=C1C(=O)N(CCS(=O)(=O)c2ccccc2)c2ccc(F)cc21,2,-2,-1,36*,9,8
CCOc1ccc(Nc2nc(N)nc(CCl)n2)cc1,-1,1,-1,82*,-5,1
CC1(OC(=O)c2ccc(Cl)nc2)C(=O)C=C2C=C(c3ccc(C#N)cc3)OC=C2C1=O (stereo not given),0,12,12,36*,-2,15
CC(C)(C)OC(=O)C[C@@H]1C/C=C\C[C@H](CC(=O)N[C@H](CO)Cc2ccccc2)C(=O)N2CCC[C@H]2COC1=O,nt,nt,nt,nt,nt,10
SMILES,LYPLA1 counter,PME-1 primary,Fam108B counter,GSTO1 counter,LYPLA2 counter,PREPL inhibitor
COc1cccc2nc3cc(C)c(C)cc3nc12,0,8,9,48*,-2,27
CCOC(=O)c1sc(N)c(C(=O)Nc2ccccc2OC)c1C,0,29*,3,8,3,18
COc1cc2nc(N(CCN(C)C)C(=O)c3ccc4ccccc4c3)sc2cc1OC,3,-6,2,-3,5,18
O=C(OCCN(C1=NS(=O)(=O)c2ccccc21)c1ccc(Cl)cc1)c1ccco1,-4,27*,1,0,-3,5
CCOC(=O)Cc1csc(NC(=O)c2sc3nc4ccc(C)cc4cc3c2N)n1,-7,58*,9,3,-4,7
COc1cc(NC(=O)C(C)Oc2ccccc2)ccc1NC(=O)COc1ccccc1 (stereo not given),-4,-2,-2,-3,0,0
CCc1nnc(NC(=O)c2sc3nc4cc(C)ccc4cc3c2N)s1,1,32*,9,-5,-6,0
Cc1cc(C)c(S(=O)(=O)N2CCN(C3CC(=O)N(c4ccccc4Cl)C3=O)CC2)c(C)c1 (stereo not given),nt,nt,nt,nt,nt,16
Cc1cc(C(=O)NC2CCC(O)CC2)c(C)o1 (stereo not given),nt,nt,nt,nt,nt,6
CCCn1c(N)c(N(CCOC)C(=O)/C=C/c2cccc(Cl)c2)c(=O)[nH]c1=O,2,6,1,-8,2,5
CCCCCCn1c(=O)[nH]c2nc3cc(N)ccc3nc2c1=O,1,30*,7,0,7,20
CCN(c1ccccc1)S(=O)(=O)c1ccc(OC)c(NC(=O)CNCCc2ccccc2)c1,-2,28*,-3,-8,3,6
O=C(Cc1cc(=O)[nH][nH]1)N/N=C/C=C/c1ccccc1,-3,-2,3,36*!,-2,16
O=C(O)c1ccc(N=Nc2c(O)[nH]c3cc(Cl)ccc23)cc1,6,53*,2,-7,2,-2
CCn1cnc2cc(NCc3ccc(N(C)C)cc3)ccc21,1,-3,1,16,9,27
CC(C)OC(=O)CSc1nnc(-c2ccccn2)n1-c1ccccc1,-1,0,-2,37*,2,3
O=S(=O)(NCc1nnc2ccccn12)c1ccc(Cl)cc1,-2,2,nt,nt,-1,-3
O=[N+]([O-])c1ccc(C2Nc3cccc4cccc(c34)N2)cc1,-6,29*,13,26,-9,11
COc1cc2nc(Nc3ccc(F)cc3)nc(N)c2cc1OC,0,0,6,-9,3,21
O=C(CCSc1ccc(Br)cc1)Nc1cccnc1,-2,-6,3,4,-2,-6
COc1ccc2c(c1)sc(N)[n+]2Cc1cc(C)cc2cccnc12,0,11,-3,2,18,2
CC(=O)Cc1nsc(NC(=O)c2cccs2)n1,0,5,1,-5,3,3

# Source: PubChem (The Scripps Research Institute Molecular Screening Center)
